Screening data (PubChem BioAssay)
Cruzain inh Det: qHTS Assay for Promiscuous and Specific Inhibitors of Cruzain (with detergent); purified cruzain, Z-FR-AMC fluorescence, 0.01% Triton; Potency, µM, for inactives: max response, negative = inhibition, hits mostly inhibitors; 200,000 tested, 0.43% active; AID 1478, 2009;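 also: plate controls were neutral wells for no effect and buffer without enzyme for full effect; nearly all actives have a fitted effect of over 40% in size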
Target sequence (P25779 123-467 limits assumed): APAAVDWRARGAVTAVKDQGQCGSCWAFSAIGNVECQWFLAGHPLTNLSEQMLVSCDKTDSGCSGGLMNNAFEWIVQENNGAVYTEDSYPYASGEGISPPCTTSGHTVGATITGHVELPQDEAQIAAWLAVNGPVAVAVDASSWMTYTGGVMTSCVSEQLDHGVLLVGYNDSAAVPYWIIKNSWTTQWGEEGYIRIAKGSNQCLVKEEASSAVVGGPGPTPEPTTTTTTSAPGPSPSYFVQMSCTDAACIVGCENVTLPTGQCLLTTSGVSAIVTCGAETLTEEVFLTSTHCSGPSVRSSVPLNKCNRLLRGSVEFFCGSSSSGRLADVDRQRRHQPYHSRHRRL
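Cruzain (1.5 nM) preincubated 15 min at RT with compound in 100 mM sodium acetate pH 5.5, 5 mM DTT, 0.01% Triton X-100. Reaction started with 2 uM Z-FR-AMC; AMC fluorescence (ex 360/em 450 nm) change over 60 s gave rate.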
NS1 function inh: qHTS Assay for Inhibitors of Influenza NS1 Protein Function | Potency, µM (series often up to 46.1 µM), for the others: at the highest dose activity, positive = more growth | 270,000 tested, 0.4% active | AID 2326, 2010; calls by dose curve; also: actives are rising curves; nearly all actives have a fitted effect of over 50% in size
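Growth recovery, yeast-based: influenza A NS1 expressed in S. cerevisiae causes slow growth, and suppressors are detected by OD600. The parent strain without NS1 is used as positive control.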
Cruzain noTriton: qHTS Assay for Promiscuous and Specific Inhibitors of Cruzain (without detergent); 200,000 tested, 2.3% active; AID 1476, 2009; Cruzipain (Trypanosoma cruzi), P25779; Potency, µM, without a hit: max response, negative = inhibition, actives largely listed as inhibitors; purified cruzain, Z-FR-AMC fluorescence, no detergent;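 also: plate controls were enzyme without inhibitor for no effect and buffer without enzyme for full effect; nearly all actives have a fitted effect of over 40% in size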
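Purified cruzain at 1.5 nM, pre-incubated 15 min with compound at room temperature in 100 mM sodium acetate pH 5.5, 5 mM DTT, 0.00005% Triton X-100. Reaction started with 2 uM Z-FR-AMC; AMC fluorescence increase over 60 s gives rate.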
* = called active by the depositor; ? = inconclusive; nt = no result shown. This is one part of a sample in which hits are shown more often than they occur. Unless noted, calls follow the shape of the dose curve; as a rule, active = well fitted curve in the direction sought with a large enough effect; inconclusive = small, poorly fitted or top-dose-only effect, or another doubt; inactive = no such curve, though single readings can be large; an effect the other way counts as inactive or inconclusive. Potency is read from the fitted curve at half-maximal effect.

SMILES	Cruzain inh Det	NS1 function inh	Cruzain noTriton
Nc1ccc(S(N)(=O)=O)cc1	4.6%	nt	-5.5%
Fc1ccc(NCc2ccccc2-c2nnc(-c3ccccc3Cl)o2)cc1Cl	-2.0%	nt	12.4%
COc1ccc(C(=O)Nc2ccc3c(c2)Cc2ccccc2-3)cc1	5.6%	-2.4%	10µM*
O=S(=O)(Nn1c(O)c(C=C2N=c3ccccc3=N2)sc1=S)c1ccccc1	nt	-1.9%	nt
CSCC[C@H](NC(=O)c1ccc(Cl)c([N+](=O)[O-])c1)c1nc2ccccc2[nH]1	14.1µM*	10.9%	-8.5%
CCN1CCN(Cc2c(O)ccc3c(C)cc(=O)oc23)CC1	nt	2.0%	nt
COC[C@H]1OC(=O)c2coc3c2[C@@]1(C)C1=C(C3=O)[C@H]2CCC(=O)[C@@]2(C)C[C@H]1OC(C)=O	-8.1%	nt	7.1%
COc1ccc(-c2nc3nc(C)cc(Nc4cccc(C(F)(F)F)c4)n3n2)cc1	-0.9%	nt	25.1µM*
N#Cc1c(NC(=O)CCn2cnc3ccccc3c2=O)oc(-c2ccccc2)c1-c1ccccc1	5.4%	?	31.6µM*
CCOc1ccc(Nc2c(S(=O)(=O)c3ccc(Cl)cc3)cnc3ccc(OC)cc23)cc1	-3.9%	nt	-18.6%
COc1ccc2[nH]cc(CCNc3ccnc(-c4ccc(N(C)C)cc4)n3)c2c1	-7.0%	nt	?
O=C(Cc1cccs1)N/N=C/C(Br)=C/c1ccccc1	1.3%	-2.9%	15.8µM*
O=C(CSc1nc2ccccc2o1)Nc1nc(-c2ccccc2)c(-c2ccccc2)s1	-0.5%	2.6%	12.6µM*
COC(=O)N1CCC2(CCCN(c3ccc(-c4ccccc4)cc3)C2)CC1	-4.7%	nt	-5.2%
O=C(CSc1nc2ccccc2s1)N1c2ccccc2Sc2ccc(C(F)(F)F)cc21	4.6%	12.9%	10µM*
O=S(=O)(Nc1nc2ccccc2nc1Nc1ccc2c(c1)OCCO2)c1cccs1	-5.0%	-40.3%	25.1µM*
CCC(=O)Nc1nnc(-c2cccs2)s1	nt	-7.2%	nt
Cc1nnc(NC(=O)C2c3ccccc3Oc3ccccc32)s1	-4.6%	-6.1%	8.2%
Cc1ccc(C(=O)Nc2nc(-c3nnn(-c4cccc(Cl)c4C)c3C)ns2)cc1C	-1.5%	nt	?
CCOc1ccc(CN2C(=O)c3ccccc3Sc3ccc(C(=O)NC4CCC(C)CC4)cc32)cc1 (stereo not given)	-5.2%	nt	5.01µM*
COc1ccc(CCNC(=O)CSc2nnnn2-c2cccc(C(C)=O)c2)cc1OC	-0.5%	nt	-5.9%
Cc1ccc2oc(-c3cc(NC(=O)/C=C/c4ccco4)ccc3Cl)nc2c1	-9.0%	nt	?
CCCCOC(=O)c1ccc(NC(=O)c2ccc3c(c2)CCN3S(C)(=O)=O)cc1	-4.5%	nt	14.1%
Cc1ccc([N+](=O)[O-])cc1NC(=O)c1ccc(-c2ccccc2)cc1	3.0%	?	12.6µM*
COCC1C2CC[C@H]3C(OCc4ccc(OC)cc4)OC[C@]4(C)[C@H]3C2=C(CN4C(=O)OC(C)(C)C)[C@H](C)C1COC (stereo not given in full)	7.8%	nt	?
SMILES	Cruzain inh Det	NS1 function inh	Cruzain noTriton
CCc1ccccc1Nc1sc(C(=O)c2cccc(OC)c2)c(N)c1S(=O)(=O)c1ccccc1	-5.0%	nt	7.94µM*
O=C(Nc1cccc2ccccc12)c1nn(C23CC4CC(CC(C4)C2)C3)cc1Br	2.8%	18.0%	10µM*
COCc1c(Br)c(C)nc(OCC(=O)N/N=C/c2cc(C)n(-c3ccc([N+](=O)[O-])cc3)c2C)c1C#N	-3.3%	7.0%	31.6µM*
CCc1ccc(C(=O)NC(Cc2c[nH]c3ccccc23)C(=O)OCC(=O)c2ccc(Br)cc2)cc1 (stereo not given)	-5.1%	nt	15.8µM*
COc1ccc(C(=O)c2c(N)c(-c3nc(-c4ccc5c(c4)OCO5)cs3)c3ccccn23)cc1	-4.0%	nt	?
O=C(Nc1nc(-c2cccc(Br)c2)cs1)Oc1ccccc1	0.9%	-51.3%	?
Fc1ccccc1/C=N/NC(=S)Nc1ccc(Cl)cc1Cl	1.2%	14.9%	10µM*
O=[N+]([O-])c1ccc(N2CCN(S(=O)(=O)c3ccccc3[N+](=O)[O-])CC2)cc1N1CCc2ccccc2C1	-4.4%	3.5%	6.31µM*
N/N=C1/CC(=O)NC(=O)N1	-0.4%	1.4%	-6.0%
O=C(N/N=C/c1cccc2cccnc12)c1ccccc1O	nt	-66.0%	nt
Cc1cccn2c(=O)c(/C=C(\C#N)c3nc4ccccc4n3C)c(Oc3ccc(Br)cc3)nc12	-1.1%	nt	-4.4%
COc1ccc(C(C(=O)NC2CCCCC2)N(C(=O)c2sc(C)nc2C)c2ccccc2)cc1 (stereo not given)	-2.0%	2.3%	0.8%
COc1ccc(C(C(=O)NC2CCCC2)N(C(=O)c2snc(-c3ccc(F)cc3)c2N)c2ccc(F)cc2)cc1 (stereo not given)	3.2%	11.7%	25.1µM*
O=C(NCC1CCCO1)C(c1ccc(F)cc1)N(CC1CCCO1)C(=O)c1ccc(-c2ccccc2)[nH]1 (stereo not given)	nt	-8.1%	nt
CCc1cccc(C)c1NC(=O)CCCn1c(C)c2cnn(-c3ccccc3)c(=O)c2c1C	-2.9%	nt	27.3%
O=c1c(Cc2ccccc2)c(O)nc2n1CCCS2	-0.4%	-0.2%	0.5%
COc1ccc(OC)c(NC(=O)N[C@@H](Cc2ccccc2)C(=O)O)c1	2.1%	4.7%	-13.5%
COc1c(C)cccc1C(=O)NC(=S)Nc1ccccc1N1CCCC1	nt	18.9%	nt
O=C(CSc1ccccc1)Nc1ccc(N2CCN(c3ccccc3)CC2)c(F)c1	9.0%	3.3%	12.6µM*
c1csc(CNc2nc(-c3ccc4c(c3)OCO4)nc3ccccc23)c1	-0.5%	nt	?
O=C(CCCOc1ccc(Cl)cc1Cl)Nc1ccccc1C(=O)O	nt	-1.6%	nt
Cc1cc(C(=O)COC(=O)CC2Sc3ccccc3NC2=O)c(C)n1-c1ccccc1 (stereo not given)	-10.9%	17.1%	?
Cc1ccnc(NS(=O)(=O)c2ccc(N=[N+]=[N-])cc2)n1	-0.6%	-8.7%	-2.8%
CC(C)N(C(=O)Cn1cc(S(=O)(=O)Cc2ccc(C(F)(F)F)cc2)c2ccccc21)C(C)C	-5.0%	nt	11.0%
Cc1c(C(=O)NC(Cc2ccccc2)c2nc3ccccc3[nH]2)cccc1[N+](=O)[O-] (stereo not given)	?	-2.1%	-25.4%
Cc1nc(N2CCOCC2)c2nc(-c3ccccc3)n(CCCN3CCOCC3)c2n1	-3.2%	nt	-7.3%
Cc1cc(C)c(N(C(=O)Cn2nnc3ccccc32)C(C(=O)NC(C)(C)C)c2ccsc2)c(C)c1 (stereo not given)	-3.0%	8.2%	?
Cc1ccc2nc(-c3ccc(NC(=O)COC(=O)c4ccco4)cc3)sc2c1	-2.1%	6.6%	?
